In all, about 18,000 sequences were measured (“log2 normalized intensity”: median about 0.36, highest 2% from about 7.3 on). This is one part of a sample in which the highest values are shown more often than they occur.
biological target: T1, HNF4alpha8 (COS-7 nuclear extract) (Homo sapiens, UniProt P41235-5 1-452); assay: protein-binding microarray; COS-7 nuclear extract on double-stranded Agilent 4x180k PBM; binding buffer, salt, pH and temperature not given in the material; high values mean tight binding; conditions: chain copies: 2; label: 3' end of strand 1 on the slide; dsDNA, one strand shown
T1 sequence: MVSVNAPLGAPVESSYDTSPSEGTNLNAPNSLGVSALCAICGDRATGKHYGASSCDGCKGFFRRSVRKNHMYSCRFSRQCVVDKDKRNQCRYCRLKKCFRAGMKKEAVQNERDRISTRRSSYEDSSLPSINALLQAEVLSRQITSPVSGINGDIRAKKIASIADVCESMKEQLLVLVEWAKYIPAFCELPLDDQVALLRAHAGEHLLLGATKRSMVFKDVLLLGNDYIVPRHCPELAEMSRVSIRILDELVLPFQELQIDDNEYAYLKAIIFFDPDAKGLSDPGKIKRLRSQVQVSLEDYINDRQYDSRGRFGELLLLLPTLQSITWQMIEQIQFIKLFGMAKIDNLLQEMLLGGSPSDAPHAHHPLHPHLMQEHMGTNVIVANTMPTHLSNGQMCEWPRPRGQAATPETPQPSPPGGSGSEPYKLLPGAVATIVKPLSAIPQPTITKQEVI
Procedure, shortened: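 COS-7 cells were transiently transfected by CaPO4 with an expression vector for a human HNF4α isoform, and nuclear extracts were prepared from them. The extracts were applied to a custom Agilent SurePrint G3 4x180k array of double-stranded ~60-nt oligonucleotides, with ~44,000 test sequences spotted in quadruplicate. An Agilent G2565CA scanner imaged bound HNF4α at 2-µm resolution. Binding signal is the background-corrected, normalized gProcessedSignal from Agilent software.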

Sequence | binding signal
TTTTTTTTCTTAATTGCCCTTTGCCCTTTGGCCTAGGGAGATTAGAGTATCGGTCGA | 9.03 log2 normalized intensity
ATTCACATCTCCAGTTCCAAAGTCCAGGTGGCCTAGGGAGATTAGAGTATCGGTCGA | 6.55 log2 normalized intensity
ACAGGGAAAGTATGGGTCAGCCCTGCCATCGCCTAGGGAGATTAGAGTATCGGTCGA | -0.943 log2 normalized intensity
CCATCCTACAGGGTATGAATTTAACCTTTGGCCTAGGGAGATTAGAGTATCGGTCGA | 4.92 log2 normalized intensity
AAGGCTGTCACACTGGCCTTTGCCCTCGCTGCCTAGGGAGATTAGAGTATCGGTCGA | 5.82 log2 normalized intensity
GGGGGTTTGCAACCTTTGATAACCTACAACGCCTAGGGAGATTAGAGTATCGGTCGA | 1.37 log2 normalized intensity
CTAGGCAATCCCATGACCTTTGTACTAATGGCCTAGGGAGATTAGAGTATCGGTCGA | 8.3 log2 normalized intensity
GGAGGTGACCTTTGGTTGTCCTTACTGCTAGCCTAGGGAGATTAGAGTATCGGTCGA | 4.22 log2 normalized intensity
AACATGGACTTTGTTGTTTGCCTCTGAAAAGCCTAGGGAGATTAGAGTATCGGTCGA | 2.8 log2 normalized intensity
TATAGTTTATCTACCTTTGTACCTTTAGTAGCCTAGGGAGATTAGAGTATCGGTCGA | 4.65 log2 normalized intensity
GAAGATCGCAGACTTTGGACTCTGCAAGGAGCCTAGGGAGATTAGAGTATCGGTCGA | 6.68 log2 normalized intensity
GACCATCACCACTTCAAGCTTGGTATGCTTGCCTAGGGAGATTAGAGTATCGGTCGA | -0.696 log2 normalized intensity
ATCTGTATCAGCCTGTGACAAAGTCCATCTGCCTAGGGAGATTAGAGTATCGGTCGA | 5.65 log2 normalized intensity
CCTTTTTTGAAGGTTAAAGTCCATTTTTGAGCCTAGGGAGATTAGAGTATCGGTCGA | 7.52 log2 normalized intensity
CTGGACTTTGGCTGCAAAATTTGAACAAAAGCCTAGGGAGATTAGAGTATCGGTCGA | 2.14 log2 normalized intensity
CACAGACCTGCCTCTCTCTCATGTCTGTACGCCTAGGGAGATTAGAGTATCGGTCGA | 0.832 log2 normalized intensity
TTAACCTCTATTGACCTTCTTATTTGGAGAGCCTAGGGAGATTAGAGTATCGGTCGA | 2.41 log2 normalized intensity
CGCCCCCAACGGGCCACGCCCTGCACCCTAGCCTAGGGAGATTAGAGTATCGGTCGA | 4.07 log2 normalized intensity
TTGAATTCCTTCTTCTTCTGGGGACTTCGGGCCTAGGGAGATTAGAGTATCGGTCGA | 2.16 log2 normalized intensity
GGGCTTTTGTCACATTCCAGACTTTGTACAGCCTAGGGAGATTAGAGTATCGGTCGA | 5.85 log2 normalized intensity
TGACCTTTGCCTCATTCTTATTGCCTCATGGCCTAGGGAGATTAGAGTATCGGTCGA | 4.2 log2 normalized intensity

Sequence | binding signal
TGGCTAAGACAGGGGCTATTTCTGACCTTTGCCTAGGGAGATTAGAGTATCGGTCGA | 7.32 log2 normalized intensity
GAATGGCCAGAGTTCCTGTGCAAGCCCCTGGCCTAGGGAGATTAGAGTATCGGTCGA | -0.986 log2 normalized intensity
AGAGGAAGATCTTTTTGATGACTTTGTAGGGCCTAGGGAGATTAGAGTATCGGTCGA | 0.915 log2 normalized intensity
TGGACTGTTCAAGACCAAAGGTCATGGCAAGCCTAGGGAGATTAGAGTATCGGTCGA | 5.58 log2 normalized intensity
TGGGCTCCTGCCTTGGAGAAGTGAACTTTGGCCTAGGGAGATTAGAGTATCGGTCGA | 5.62 log2 normalized intensity
TTTACTTATCATAAGTCAGCCTGGCTGAAGGCCTAGGGAGATTAGAGTATCGGTCGA | 1.53 log2 normalized intensity
AAAGTTCAGTTGCAAAGAACAGAATCCAGTGCCTAGGGAGATTAGAGTATCGGTCGA | -0.777 log2 normalized intensity
CTTTGGCCAAGGGCAGTGTTTGCCCAGCTTGCCTAGGGAGATTAGAGTATCGGTCGA | 0.731 log2 normalized intensity
CTTTGCCCTCCCTAAATCCAGAGGTATTTGGCCTAGGGAGATTAGAGTATCGGTCGA | 2.04 log2 normalized intensity
ACCAAAACCAAGATAGTGACGGAGGTGACCGCCTAGGGAGATTAGAGTATCGGTCGA | 1.88 log2 normalized intensity
CCCAGTATGAGCGGCGCTGACCCCGGGAGCGCCTAGGGAGATTAGAGTATCGGTCGA | 3.67 log2 normalized intensity
GGTCAATGTGCACATTCGAAGTTTTGCTCCGCCTAGGGAGATTAGAGTATCGGTCGA | 1.65 log2 normalized intensity
TCTTATTGCCTCATGTTTGCAGAATGGCTGGCCTAGGGAGATTAGAGTATCGGTCGA | 0.617 log2 normalized intensity
CCCTCAGAGCTCAGATGAACTTTGCCTTAGGCCTAGGGAGATTAGAGTATCGGTCGA | 6.28 log2 normalized intensity
GTTTACTCATGTGGTCCTAAGACTGACCTTGCCTAGGGAGATTAGAGTATCGGTCGA | 4.61 log2 normalized intensity
AGTCCAAAGGTCAGCCGGGGAAGGTGCAGGGCCTAGGGAGATTAGAGTATCGGTCGA | 5.55 log2 normalized intensity
GAAGGAGCACCAATGACCTTTGACCCTTCTGCCTAGGGAGATTAGAGTATCGGTCGA | 11.2 log2 normalized intensity
GGCTTGATCCCTGAACTTTGCTCCCACCCTGCCTAGGGAGATTAGAGTATCGGTCGA | 6.25 log2 normalized intensity
ATGTGTTTGCATGACTCATAAAGAACAGTTGCCTAGGGAGATTAGAGTATCGGTCGA | 0.739 log2 normalized intensity
TCTTATGTCCCTCCTGACCTTTGGACTTGAGCCTAGGGAGATTAGAGTATCGGTCGA | 10.6 log2 normalized intensity
GTTGAGAACTGAGTTTAGAATTTGAACTATGCCTAGGGAGATTAGAGTATCGGTCGA | 3.68 log2 normalized intensity
